Inconclusive results are not listed. Calls of active or inactive are those of the source. The call rests on the fitted dose curve; in most records, active means well fitted inhibition curve with a large enough effect; inconclusive means small, poorly fitted or top-dose-only effect; inactive means flat fitted curve, though single readings scatter. Where a SMILES comes first, the peptide text is derived from it.
Legend:
Experiment in all cases: Cytotoxic Profiling of Annotated Libraries Using Quantitative High-Throughput Screening (AID 1296008); further: nearly all actives have a fitted effect of over 60% in size
Details in all cases: Five cell lines viability, CellTiter-Glo ATP luminescence, 48-72 h; max response: stronger effect = lower value
CRL-7250 = system: CRL-7250
Method in brief: (§1)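 Cytotoxicity was measured as CellTiter-Glo ATP luminescence, read after 10 min at room temperature. Compound treatment of the cells lasted 48 or 72 hr at 37 degrees Celsius in a qHTS format.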

HEK293 = system: HEK293
Method in brief: as §1

HaCat = system: HaCat
Method in brief: as §1

KB-3-1 = system: KB-3-1
Method in brief: as §1

NIH3T3 = system: NIH3T3
Method in brief: as §1
On the % scale 0 is the no-effect control and ±100 the full control effect; potency means the concentration at half of the fitted maximal effect.

C[C@@H]1C(=O)O[C@H](C)[C@H]1C[C@@H](O)[C@](C)(O)[C@H]1CC[C@@]2(O)C3=CC(=O)[C@@H]4C[C@@H](O)[C@@H](O)C[C@]4(C)C3CC[C@]12C (stereo not given in full)
inactive: max response (CRL-7250) -1.86% | outcome (HEK293) | max response (HaCat) -25% | max response (KB-3-1) 8.3% | max response (NIH3T3) 1.28%

Cc1cc(OCCN2CCOCC2)nn1-c1ccc2ccccc2c1
inactive: max response (CRL-7250) -11.2% | max response (HEK293) -15.6% | outcome (HaCat) | max response (KB-3-1) -10.7% | max response (NIH3T3) 2.01%

CCc1nn(CCO)c(CC)c1Oc1cc(C#N)cc(C#N)c1
inactive: outcome (CRL-7250) | max response (HEK293) 2.02% | outcome (HaCat) | outcome (KB-3-1) | max response (NIH3T3) -3.44%

CC1=CCC(O)C2(C)CCC3C(C)C(=O)OC3C12 (stereo not given)
inactive: max response (CRL-7250) -3.96% | max response (HEK293) -18.2% | outcome (HaCat) | max response (KB-3-1) -6.48% | max response (NIH3T3) -0.383%

CC1CCC2(C(=O)O)CCC3(C)C(=CCC4C5(C)C[C@@H](O)[C@@H](O)C(C)(CO)C5CCC43C)C2C1(C)O (stereo not given in full)
inactive: max response (CRL-7250) -2.68% | max response (HEK293) -0.908% | outcome (HaCat) | outcome (KB-3-1) | outcome (NIH3T3)

CC1CC=C2C1CC1(O)C(=O)CC2(C)C1(C)CO (stereo not given)
inactive: outcome (CRL-7250) | max response (HEK293) -7.63% | max response (HaCat) 4.08% | outcome (KB-3-1) | outcome (NIH3T3)

CCc1cc(CC[C@]2(C3CCCC3)CC(O)=C(Cc3nc4nc(C)cc(C)n4n3)C(=O)O2)cc(CC)n1
inactive: outcome (CRL-7250) | max response (HEK293) 0.838% | outcome (HaCat) | max response (KB-3-1) -0.912% | max response (NIH3T3) -7.94%

C[C@@H]1O[C@@H](O[C@H]2[C@H](O[C@H]3[C@H](O[C@H]4CC[C@@]5(C)C(CC[C@]6(C)C5CC=C5[C@@H]7CC(C)(C)C[C@@H](O)[C@]7(C)CC[C@]56C)C4(C)C)O[C@H](C(=O)O)[C@@H](O)[C@@H]3O)O[C@H](C(=O)O)[C@H](O)[C@@H]2O)[C@H](O)[C@H](O)[C@H]1O (stereo not given in full)
inactive: max response (CRL-7250) -7.66% | max response (HEK293) -8.11% | outcome (HaCat) | outcome (KB-3-1) | max response (NIH3T3) 0.708%

CCCCC(=O)N1c2ccccc2NC2=C(C(=O)CCC2)C1c1ccccc1Cl (stereo not given)
inactive: outcome (CRL-7250) | max response (HEK293) -3.83% | outcome (HaCat) | max response (KB-3-1) 6.63% | max response (NIH3T3) -4.77%

Cc1ccc(C)c(NC(=O)CNS(=O)(=O)c2ccc3[nH]c(=O)oc3c2)c1
inactive: outcome (CRL-7250) | max response (HEK293) -17.1% | max response (HaCat) -0.793% | max response (KB-3-1) 8.68% | outcome (NIH3T3)

CC(=O)OC12CC(C)C(OC(=O)c3ccccc3)C1/C=C(/C)C(OC(=O)c1ccccc1)CC(=O)C(C)(C)/C=C/C(C)C2=O (stereo not given)
inactive: max response (CRL-7250) -26.4% | max response (HEK293) -14.7% | outcome (HaCat) | outcome (KB-3-1) | max response (NIH3T3) 1.94%

C/C(=C\CO)CC/C=C(\C)C(=O)O[C@@H]1O[C@H](CO)[C@@H](O)[C@H](O)[C@H]1O
inactive: max response (CRL-7250) -4.11% | max response (HEK293) 1.04% | outcome (HaCat) | outcome (KB-3-1) | max response (NIH3T3) 1.84%

C=C1CCC2C(C)(C)CC(O)CC2(C)C1CCC(C)CC(=O)O (stereo not given)
inactive: max response (CRL-7250) -5.49% | max response (HEK293) 1.49% | outcome (HaCat) | max response (KB-3-1) -5.43% | max response (NIH3T3) -0.43%

CC1CC(O)/C=C/C(O)/C=C\C(=O)O1 (stereo not given)
inactive: max response (CRL-7250) 0.731% | max response (HEK293) -11.1% | outcome (HaCat) | outcome (KB-3-1) | outcome (NIH3T3)

CC(=O)O[C@@]1(C)[C@@H]2CC(=C(C)C)C(=O)C[C@@]2(C)CC[C@H]1OC(=O)C1(C)OC1C (stereo not given in full)
inactive: max response (CRL-7250) 1.92% | max response (HEK293) -20.6% | max response (HaCat) 0.799% | max response (KB-3-1) 0.573% | outcome (NIH3T3)

NC1(c2ccc(NC(=O)c3ccnc(-c4cc(C(=O)O)ccn4)c3)cc2)CC1
inactive: outcome (CRL-7250) | max response (HEK293) -8.28% | outcome (HaCat) | outcome (KB-3-1) | outcome (NIH3T3)

CC1(C)CC[C@]2(C(=O)O)CC[C@]3(C)C(=CCC4[C@@]5(C)C[C@@H](O)[C@H](O)[C@](C)(CO)C5CC[C@]43C)[C@@H]2[C@@H]1O (stereo not given in full)
inactive: outcome (CRL-7250) | max response (HaCat) 1.54% | max response (KB-3-1) -5.13% | outcome (NIH3T3)
active: Potency (HEK293) 7.96 µM

O=C(OC[C@H]1O[C@@H](Oc2ccccc2COC(=O)C2(O)C=CCCC2O)[C@H](O)[C@@H](O)[C@@H]1O)c1ccccc1 (stereo not given in full)
inactive: outcome (CRL-7250) | max response (HEK293) -3.05% | max response (HaCat) 3.77% | max response (KB-3-1) 1.49% | outcome (NIH3T3)

C=C(C(=O)O)C1CC(OC(=O)CC(C)CC)C2(C)CCCC(=C)C2C1 (stereo not given)
inactive: max response (CRL-7250) 4.7% | max response (HEK293) 4.07% | outcome (HaCat) | max response (KB-3-1) 2.84% | outcome (NIH3T3)

COC(=O)[C@H](O)[C@H]1C(C)(C)[C@H](OC(C)=O)[C@@]2(O)C(=O)[C@]1(C)C1CC[C@]3(C)C(CC(=O)O[C@H]3c3ccoc3)[C@]13O[C@@H]32 (stereo not given in full)
inactive: outcome (CRL-7250) | max response (HEK293) -3.86% | max response (HaCat) 4.44% | max response (KB-3-1) -6.4% | outcome (NIH3T3)

CC1CCC2C(C)(C)[C@H](O)CC[C@]2(C)C12Cc1c(O)cc3c(c1O2)CN(C(CCC(=O)O)C(=O)O)C3=O (stereo not given in full)
inactive: max response (CRL-7250) -1.74% | max response (HEK293) 0.0488% | outcome (HaCat) | outcome (KB-3-1) | max response (NIH3T3) 3.99%

COC(=O)C[C@H]1C(C)(C)[C@H](OC(=O)C(C)C)C2CC3=C4CC(=O)O[C@@H](c5ccoc5)[C@]4(C)CCC3[C@@]1(C)C2=O (stereo not given in full)
inactive: max response (CRL-7250) 2.69% | max response (HEK293) -10.8% | outcome (HaCat) | max response (KB-3-1) -0.987% | max response (NIH3T3) 1.73%

Cc1c(O)cc2c(c1O)COC1(O)CCCOC21 (stereo not given)
inactive: max response (CRL-7250) -4.56% | max response (HEK293) -1.54% | max response (HaCat) -19.1% | outcome (KB-3-1) | outcome (NIH3T3)

Cc1nc(-c2cccnc2)sc1C(=O)Nc1ccccc1-c1cn2c(CN3CCOCC3)csc2n1
inactive: max response (CRL-7250) -2.14% | max response (HEK293) -4.67% | outcome (HaCat) | max response (KB-3-1) -10.4% | max response (NIH3T3) -1.07%

CC(C)C1NC(=O)CNC(=O)C2CCCN2C(=O)C(Cc2c[nH]c3ccccc23)NC(=O)CNC(=O)C(Cc2ccc(O)cc2)NC(=O)CNC1=O (stereo not given) (cyclo(GVGYGWP); configuration not given here)
inactive: max response (CRL-7250) -2.61% | max response (HEK293) 3.25% | outcome (HaCat) | outcome (KB-3-1) | max response (NIH3T3) -0.317%

CC1=C(CCC(C)O[C@@H]2O[C@H](CO)[C@@H](O)[C@H](O)[C@H]2O)C(C)(C)CC(O)C1 (stereo not given in full)
inactive: max response (CRL-7250) -1.39% | max response (HEK293) 1.2% | max response (HaCat) -0.421% | max response (KB-3-1) 1.93% | outcome (NIH3T3)

Cn1cc(CCn2cnc(-c3cnn(C)c3)c2-c2ccc(C#N)cc2)cn1
inactive: max response (CRL-7250) -0.888% | max response (HEK293) 0.036% | max response (HaCat) -11.5% | outcome (KB-3-1) | outcome (NIH3T3)

CC1=C2C(=O)C=C(CO)C2C2OC(=O)C(CS(=O)(=O)O)C2C(OC(=O)Cc2ccc(O)cc2)C1 (stereo not given)
inactive: outcome (CRL-7250) | max response (HEK293) -5.22% | max response (HaCat) -1.36% | max response (KB-3-1) -6.7% | outcome (NIH3T3)

CC(C)=CCC/C(C)=C/CO[C@@H]1O[C@H](CO[C@@H]2OC[C@](O)(CO)[C@H]2O)[C@@H](O)[C@H](O)[C@H]1O
inactive: max response (CRL-7250) 2.57% | max response (HEK293) -12.6% | outcome (HaCat) | outcome (KB-3-1) | outcome (NIH3T3)

O=C(c1c2ccccc2cc2ccccc12)N1CCC(N2CCC[C@@H](C(=O)N3CCOCC3)C2)CC1
inactive: max response (CRL-7250) 2.01% | max response (HEK293) -10.6% | outcome (HaCat) | outcome (KB-3-1) | max response (NIH3T3) -3.13%

CC(=O)OC1CC2(C)C(CCC(C)C23Cc2c(O)cc4c(c2O3)CNC4=O)C(C)(C)C1O (stereo not given)
inactive: max response (CRL-7250) -8.86% | outcome (HEK293) | max response (HaCat) -6.41% | outcome (KB-3-1) | max response (NIH3T3) -10.8%

C/C=C(\C)C(=O)OCC1OC(OCC2OC(OC3(CO)OC(CO)C(O)C3O)C(O)C(O)C2O)C(O)C(O)C1O (stereo not given)
inactive: max response (CRL-7250) -0.798% | max response (HEK293) -3.28% | outcome (HaCat) | outcome (KB-3-1) | outcome (NIH3T3)

COc1ccc([C@H]2OC[C@H]3[C@@H]2CO[C@@H]3c2ccc(O[C@@H]3O[C@H](CO)C(O)[C@H](O)[C@H]3O)c(OC)c2)cc1OC (stereo not given in full)
inactive: max response (CRL-7250) -2.87% | max response (HEK293) 1.89% | max response (HaCat) -9.63% | max response (KB-3-1) -3.78% | outcome (NIH3T3)

CC1(CO)CCCC2(C)C1C(OC(=O)c1ccccc1)CC1C(=O)OCC12O (stereo not given)
inactive: max response (CRL-7250) -1.52% | max response (HEK293) -0.598% | outcome (HaCat) | max response (KB-3-1) 5.44% | outcome (NIH3T3)

CC(=O)O[C@@H]1C[C@@H](C)[C@](O)(CCC2=CC(=O)OC2)[C@@]2(C)CCCC(C)(C)C12 (stereo not given in full)
inactive: outcome (CRL-7250) | max response (HEK293) -5.82% | outcome (HaCat) | max response (KB-3-1) 9.64% | max response (NIH3T3) 2.01%

CC(C)=CCC[C@](C)(O[C@@H]1O[C@H](CO)[C@@H](O)[C@H](O)[C@H]1O)[C@H]1CC[C@]2(C)[C@@H]1[C@H](O)CC1[C@@]3(C)CC[C@H](O)C(C)(C)C3[C@@H](O[C@@H]3O[C@H](CO)[C@@H](O)[C@H](O)[C@H]3O[C@@H]3O[C@@H](C)[C@H](O)[C@@H](O)[C@H]3O)C[C@]12C (stereo not given in full)
inactive: max response (CRL-7250) -1.6% | max response (HEK293) -1.21% | max response (HaCat) -12.1% | max response (KB-3-1) 8.47% | outcome (NIH3T3)

COc1c2cc(c(O[C@@H]3O[C@H](CO)[C@@H](O)[C@H](O)[C@H]3O)c1OC)CCCCC(O)CCc1ccc(O)c-2c1 (stereo not given in full)
inactive: max response (CRL-7250) 0.579% | max response (HEK293) -2.25% | outcome (HaCat) | outcome (KB-3-1) | max response (NIH3T3) 1.47%

CCC12CCCN3CCc4c(n(c5ccccc45)C(O)C1)C32 (stereo not given)
inactive: max response (CRL-7250) -2.83% | max response (HEK293) -7.92% | outcome (HaCat) | outcome (KB-3-1) | max response (NIH3T3) -1.2%

CC1=C2C(=O)C=C(CO[C@@H]3O[C@H](CO)[C@@H](O)[C@H](O)[C@H]3O)[C@@H]2[C@H]2OC(=O)[C@H](C)[C@@H]2CC1
inactive: max response (CRL-7250) -4.79% | max response (HEK293) 3.74% | max response (HaCat) 4.93% | max response (KB-3-1) 0.664% | outcome (NIH3T3)
